Data on 13 molecules can be found in PubChem BioAssay (Tox21).

Unmarked numbers belong to inactive results. Records with an inconclusive call do not appear. Calls of active or inactive are those of the source. Calls come from the whole dose curve; as a rule, active = well fitted curve in the direction sought with a large enough effect in the repeat runs; inconclusive = weak or mixed curves; inactive = no such curve, though single readings can be large; an effect the other way counts as inactive or inconclusive.

Assay [1] in a line: qHTS RealTime-Glo MT Cell Viability Assay in HepG2 cells - 40 hour (AID 1224870). Note: nearly all actives have a fitted effect of over 50% in size. Note: potency is the fitted concentration of half-maximal effect. Summed up: (§1)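 Real-time viability: cells seeded at 600 per well together with NanoLuc and cell-permeant prosubstrate, compounds added after 5 h incubation. Luminescence tracked at 0, 8, 16, 24, 32 and 40 h of exposure.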
(qHTS replaces the single test concentration by a dilution series.)

Assay [2] can be described thus: A CellTox Green Cytotoxicity Assay to monitor cytotoxicity in HEK293 cells - 40 hour (AID 1224871). Note: nearly all actives have a fitted effect of over 45% in size. In outline:
(§2)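 Read-out: fluorescence of a cell-impermeant cyanine dye staining DNA of dead cells, proportional to cytotoxicity. HEK293, 600 cells/well with reagent, compound (23 nL DMSO) added after 5 h; reads at 0, 8, 16, 24, 32, 40 h.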

Assay [3] in a line: qHTS RealTime-Glo MT Cell Viability Assay in HEK293 cells - 16 hour (AID 1224872). Note: top concentration of the series differs between compounds; nearly all actives have a fitted effect of over 50% in size. Summed up:
(§3)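 Assay medium contained NanoLuc luciferase plus cell-permeant prosubstrate, added with HEK293 cells at 600 cells/well. After 5 h at 37 C/5% CO2 compounds were added; plates stayed at 37 C for 40 h with serial luminescence reads.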

Assay [4] can be described thus: qHTS RealTime-Glo MT Cell Viability Assay in HepG2 cells - 8 hour (AID 1224873). Note: nearly all actives have a fitted effect of over 55% in size. In outline: as §1
A short description of assay [5]: qHTS RealTime-Glo MT Cell Viability Assay in HEK293 cells - 40 hour (AID 1224874). Note: nearly all actives have a fitted effect of over 50% in size. To be noted: RealTime-Glo luminescence; max response: stronger effect = lower value. In outline:
(§4)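 Luminescence readout at each listed time point; HEK293, 600 cells/well, RealTime-Glo MT reagent added with cells; compounds pinned (23 nL in DMSO) after 5 h at 37 C; continuous culture at 37 C.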

Assay [6] can be described thus: A CellTox Green Cytotoxicity Assay to monitor cytotoxicity in HEK293 cells - 24 hour (AID 1224875). For activity change: series mostly up to about 77 µM. Note: nearly all actives have a fitted effect of over 45% in size. Note: potency is the fitted concentration of half-maximal effect. In outline: as §2
A short description of assay [7]: A CellTox Green Cytotoxicity Assay to monitor cytotoxicity in HepG2 cells - 16 hour (AID 1224876). Note: nearly all actives have a fitted effect of over 45% in size. In outline: (§5)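 HepG2, 600 cells/well premixed w/ CellTox Green; 5 h settle, 37 C/5% CO2; pintool cpd add (DMSO); 37 C, 40 h; fluorescence read at 0, 8, 16, 24, 32, 40 h.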
Assay [8] can be described thus: qHTS RealTime-Glo MT Cell Viability Assay in HepG2 cells - 32 hour (AID 1224877). Note: nearly all actives have a fitted effect of over 55% in size. Note: potency is the fitted concentration of half-maximal effect. Summed up:
(§6)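 qHTS, HepG2, 600 cells/well, RealTime-Glo (NanoLuc + prosubstrate) added with cells; 5 h preincubation; DMSO compound addition; 37 C; luminescence at 0/8/16/24/32/40 h.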

Assay [9] can be described thus: A CellTox Green Cytotoxicity Assay to monitor cytotoxicity in HepG2 cells - 24 hour (AID 1224878). Note: nearly all actives have a fitted effect of over 45% in size. Summed up:
as §5

Assay [10] is described as follows: A CellTox Green Cytotoxicity Assay to monitor cytotoxicity in HepG2 cells - 40 hour (AID 1224879). Note: nearly all actives have a fitted effect of over 40% in size. Summed up:
as §5

The nature of assay [11]: qHTS RealTime-Glo MT Cell Viability Assay in HEK293 cells - 0 hour (AID 1224880). Summed up: as §4
Assay [12] in a line: A CellTox Green Cytotoxicity Assay to monitor cytotoxicity in HEK293 cells - 32 hour (AID 1224881). Note: nearly all actives have a fitted effect of over 40% in size. In outline: as §2
Assay [13] in a line: A CellTox Green Cytotoxicity Assay to monitor cytotoxicity in HepG2 cells - 0 hour (AID 1224882). Note: nearly all actives have a fitted effect of over 35% in size. In outline: as §5
A short description of assay [14]: A CellTox Green Cytotoxicity Assay to monitor cytotoxicity in HepG2 cells - 32 hour (AID 1224883). Note: nearly all actives have a fitted effect of over 50% in size. In outline:
as §5

A short description of assay [15]: A CellTox Green Cytotoxicity Assay to monitor cytotoxicity in HEK293 cells - 8 hour (AID 1224884). Note: nearly all actives have a fitted effect of over 35% in size. In outline: as §2
The nature of assay [16]: qHTS RealTime-Glo MT Cell Viability Assay in HepG2 cells - 16 hour (AID 1224885). Note: nearly all actives have a fitted effect of over 50% in size. Summed up:
as §6

Assay [17] is described as follows: qHTS RealTime-Glo MT Cell Viability Assay in HEK293 cells - 24 hour (AID 1224886). Summed up: as §3
Assay [18] is described as follows: qHTS RealTime-Glo MT Cell Viability Assay in HEK293 cells - 8 hour (AID 1224887). Summed up:
as §4

Assay [19] is described as follows: A CellTox Green Cytotoxicity Assay to monitor cytotoxicity in HEK293 cells - 16 hour (AID 1224888). Note: nearly all actives have a fitted effect of over 35% in size. Summed up: as §2
Assay [20] in a line: qHTS RealTime-Glo MT Cell Viability Assay in HepG2 cells - 0 hour (AID 1224889). Note: nearly all actives have a fitted effect of over 50% in size. In outline: as §6
% is set by controls: 0 for no effect and ±100 for the full control effect.

With `CC(C)CCCC(C)CCCC(C)CCCCC(C)CCCC(C)CCCC(C)C` (stereo not drawn), the Potency entry in assay [1], in assay [2], in assay [3], in assay [6], in assay [7] and in assay [8] was “inactive” each time. For the same molecule, the Potency result in assay [9], in assay [10], in assay [12], in [13], in assay [14] and in assay [15] was “inactive” in each case. For the same molecule, the Potency entry in [17], in [18] and in assay [19] was “inactive” in each case. The molecule was classed as inactive in [4], in [11] and in assay [16]. Further, the max response in assay [5] was 3.24%.
Turning to `OCCCCCCO`, the Potency entry in [1], in assay [2], in [3], in assay [6], in assay [7] and in assay [8] was “inactive” in each case. The Potency result in assay [9], in [10], in assay [12], in assay [13], in assay [14] and in assay [15] was “inactive” each time. The Potency result in assay [17], in assay [18], in [19] and in assay [20] was “inactive” throughout. The molecule was classed as inactive in assay [4], in assay [11] and in [16]. Further, the max response in assay [5] is -17.6%.
For `COC(=O)CCCCCCCCC(=O)OC`, the Potency result in assay [1], in assay [2], in assay [3], in [6], in [7] and in [8] was “inactive” each time. In addition, the Potency entry in assay [9], in assay [10], in assay [12], in assay [13], in assay [14] and in assay [15] was “inactive” in each case. Also, the Potency result in assay [17], in [18] and in assay [20] was “inactive” in each case. In addition, the call in assay [4] and in [11] was inactive. The max response in assay [5] was 2.88%.
Consider `Nc1cc(C(Cl)=C(Cl)Cl)c(S(N)(=O)=O)cc1S(N)(=O)=O`, for which the Potency entry in assay [1], in assay [2], in [3], in assay [6], in assay [7] and in assay [8] was “inactive” each time. Besides, the Potency entry in assay [9], in assay [10], in [12], in assay [13], in assay [14] and in assay [15] was “inactive” in each case. Besides, the Potency result in assay [17], in assay [18], in assay [19] and in assay [20] was “inactive” in each case. In addition, the molecule was called inactive in assay [4], in assay [11] and in [16]. For the same molecule, in assay [5], the max response is -0.745%.
For `C=C(C)C(=O)NCCCN(C)C`, the Potency entry in assay [1], in assay [2], in assay [3], in assay [7], in assay [8] and in [9] was “inactive” throughout. In addition, the Potency entry in assay [10], in assay [12], in assay [13], in assay [14], in [17] and in assay [18] was “inactive” in each case. In addition, in assay [20], the Potency entry is “inactive”. In addition, the result in [4], in [11] and in [16] was inactive. The max response in assay [5] is 9.44%. In assay [6], the Potency was 0.0347 µM (active).
Take `C=C(C)C(=O)OCCCCCCCCCCCCCCCCCC`: the activity change, negative = cytotoxic is 13.1% [at 15.8 µM] in assay [1], 6.06% [at 15.8 µM] in [8] and 0.444% [at 15.8 µM] in assay [16]. The cytotoxicity increase in assay [2] is 0.266% [at 15.8 µM]; in assay [7] it was 3.12% [at 15.8 µM]; in assay [10], 2.24% [at 15.8 µM]; in assay [12], 3.44% [at 15.8 µM]; in assay [14], -0.434% [at 15.8 µM]; in [15], -3.54% [at 15.8 µM]. For the same molecule, the activity change, negative = cytotoxicity was 9.27% [at 15.8 µM] in assay [3], 4.5% [at 15.8 µM] in [11], 11.4% [at 15.8 µM] in [17] and 4.13% [at 15.8 µM] in [18]. The viability change, negative = cytotoxic in assay [4] is -0.392% [at 15.8 µM]. In addition, the max response in assay [5] is 3.5%. Besides, the activity change was 0.0651% [at 15.8 µM, stronger effect = higher value] in assay [6] and 0.239% [at 15.8 µM, stronger effect = higher value] in assay [19]. The cytotoxicity in assay [9] was -0.0576% [at 15.8 µM]; in [13], 0.514% [at 15.8 µM].
As to `CCCCCCCCCCCCI`, the Potency is 22 µM (active) in assay [1] and 24.7 µM (active) in [8]. The Potency result in [2], in [3], in assay [6], in [7], in assay [9] and in assay [10] was “inactive” each time. Moreover, the Potency entry in [12], in assay [13], in [14], in assay [17], in assay [18] and in [19] was “inactive” throughout. Moreover, the Potency entry in assay [20] was “inactive”. For the same molecule, the molecule was called inactive in assay [4], in [11] and in assay [16]. The max response in [5] was -9.8%.
For `CN(C)N=Nc1ccccc1`, the Potency entry in assay [1], in assay [2], in [3], in [6], in [7] and in assay [8] was “inactive” throughout. The Potency entry in assay [9], in [10], in assay [12], in assay [13], in [14] and in assay [15] was “inactive” throughout. Also, the Potency result in assay [17], in assay [18], in [19] and in assay [20] was “inactive” throughout. In addition, the call in assay [4], in assay [11] and in assay [16] was inactive. Also, in assay [5], the max response is 15%.
On to `OC/C=C/c1ccccc1`, for which the Potency entry in assay [1], in assay [2], in [3], in assay [6], in assay [7] and in [8] was “inactive” in each case. Moreover, the Potency entry in assay [9], in assay [10], in assay [12], in assay [13], in assay [14] and in [15] was “inactive” each time. Also, the Potency entry in [17], in [18] and in [19] was “inactive” in each case. Also, the molecule was called inactive in assay [4], in [11] and in [16]. For the same molecule, the max response in assay [5] is 21.7%.
For `O=[N+]([O-])c1ccc(CCO)cc1`, the Potency entry in assay [1], in assay [2], in assay [3], in assay [6], in assay [7] and in assay [8] was “inactive” throughout. Also, the Potency entry in assay [9], in [10], in assay [12], in [13], in assay [14] and in assay [15] was “inactive” in each case. Besides, the Potency result in assay [17], in assay [18], in assay [19] and in [20] was “inactive” throughout. Besides, the result in assay [4], in assay [11] and in assay [16] was inactive. For the same molecule, the max response in [5] was -7.45%.
Turning to `COC[C@H](c1ccc(C(F)(F)F)cc1)N1CCN(C2(C)CCN(C(=O)c3c(C)ncnc3C)CC2)C[C@H]1C`, the Potency result in [1], in assay [2], in [3], in assay [6], in assay [7] and in assay [8] was “inactive” throughout. For the same molecule, the Potency result in [9], in assay [10], in [12], in assay [13], in assay [14] and in [15] was “inactive” in each case. Further, the Potency entry in [17], in assay [18], in assay [19] and in assay [20] was “inactive” in each case. Also, the call in assay [4], in assay [11] and in assay [16] was inactive. For the same molecule, the max response in assay [5] was -19.9%.
As to `C=CCOCC(O)CS(=O)(=O)O` (stereo not drawn), the Potency result in assay [1], in assay [2], in assay [3], in [6], in [7] and in assay [8] was “inactive” throughout. In addition, the Potency result in assay [9], in [10], in assay [12], in [13], in assay [14] and in assay [15] was “inactive” in each case. For the same molecule, the Potency result in [17] and in assay [18] was “inactive” throughout. In addition, the molecule was classed as inactive in [4], in assay [11] and in assay [16]. For the same molecule, the max response in assay [5] is -7.7%.
Turning to `CCCCCCCCCCC1CO1` (stereo not drawn), the Potency entry in assay [1], in assay [2], in assay [3], in [6], in assay [7] and in [8] was “inactive” throughout. Moreover, the Potency result in assay [9], in assay [10], in assay [12], in assay [13], in assay [14] and in assay [15] was “inactive” throughout. The Potency result in assay [17], in assay [18] and in assay [20] was “inactive” each time. Moreover, the call in assay [4] and in [11] was inactive. Also, in assay [5], the max response was 6.25%.
